# Reference: PubChem BioAssay (NCATS)
# Records with an inconclusive call do not appear. Active and inactive are the calls of the source. Calls come from the whole dose curve; as a rule, active = well fitted curve in the direction sought with a large enough effect; inconclusive = small, poorly fitted or top-dose-only effect, or another doubt; inactive = no such curve, though single readings can be large or run the other way.
# Biological target: Glucagon-like peptide 1 receptor (Homo sapiens) (UniProt P43220)
# Assay: qHTS of GLP-1 Receptor Agonists: LOPAC Validation (AID 624148);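 note: higher luminescence signal means agonism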
# Conditions: GLP-1R agonist cell assay; series mostly up to 46.1 µM
# In short: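 HEK293 cells stably co-expressing a cAMP-responsive luciferase reporter and a hypersensitive GLP-1R were plated 12 h at 37 °C and exposed to compounds for 4-6 hr at 37 °C, 5% CO2. Luminescence was read 12 min after adding detection reagent.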
# Glucagon-like peptide 1 receptor (Homo sapiens), sequence (P43220 whole entry, looked up): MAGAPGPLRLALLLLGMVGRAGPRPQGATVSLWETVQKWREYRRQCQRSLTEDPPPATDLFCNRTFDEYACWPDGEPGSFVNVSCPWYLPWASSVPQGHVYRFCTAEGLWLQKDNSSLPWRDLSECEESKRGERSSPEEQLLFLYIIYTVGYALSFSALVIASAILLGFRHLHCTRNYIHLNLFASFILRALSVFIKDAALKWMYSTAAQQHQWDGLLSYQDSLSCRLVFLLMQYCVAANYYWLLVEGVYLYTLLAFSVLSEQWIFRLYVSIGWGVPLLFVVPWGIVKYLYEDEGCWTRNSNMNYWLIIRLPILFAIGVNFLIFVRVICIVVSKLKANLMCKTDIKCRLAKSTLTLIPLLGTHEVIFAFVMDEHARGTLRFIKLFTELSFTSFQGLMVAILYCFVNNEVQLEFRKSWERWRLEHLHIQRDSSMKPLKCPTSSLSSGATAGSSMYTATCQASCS
row,SMILES,outcome
1,NC(=O)N1c2ccccc2C=Cc2ccccc21,inactive
2,CCCOc1ccccc1-c1nc2n[nH]nc2c(=O)[nH]1,inactive
3,O=C(O)CP(=O)(O)O,inactive
4,C[N+](C)(C)CCOC(=O)CCC(=O)OCC[N+](C)(C)C,inactive
5,Cc1ccc(Cl)c(Nc2ccccc2C(=O)O)c1Cl,inactive
6,C[C@]12CCC(=O)C=C1CC[C@@H]1[C@@H]2C(=O)C[C@@]2(C)[C@H]1CC[C@]2(O)C(=O)CO,inactive
7,NC(Cc1ccc(Cl)cc1)C(=O)O (centres undefined),inactive
8,Cc1ccc(=O)n(-c2ccccc2)c1,inactive
9,NC(N)=NC(=O)Cc1c(Cl)cccc1Cl,inactive
10,CCNC(=O)N1CCN(CCCC(c2ccc(F)cc2)c2ccc(F)cc2)CC1,inactive
11,COCCCC/C(=N\OCCN)c1ccc(C(F)(F)F)cc1,inactive
12,CCN(CC)CCNC(=O)c1cc(S(C)(=O)=O)ccc1OC,inactive
13,Cc1nnc(SCC2=C(C(=O)O)N3C(=O)[C@@H](NC(=O)Cn4cnnn4)[C@H]3SC2)s1,inactive
14,CCN(Cc1ccncc1)C(=O)C(CO)c1ccccc1 (centres undefined),inactive
15,O=c1[nH]c(=O)n([C@H]2C[C@H](O)[C@@H](CO)O2)cc1Br,inactive
16,O=C(CCCN1CCC(O)(c2cccc(C(F)(F)F)c2)CC1)c1ccc(F)cc1,inactive
17,c1cnc(N2CCN(Cc3ccc4c(c3)OCO4)CC2)nc1,inactive
18,CO[C@@]1(NC(=O)CSCC#N)C(=O)N2C(C(=O)O)=C(CSc3nnnn3C)CS[C@@H]21,inactive
19,CC(C)[N+](C)(CCOC(=O)C1c2ccccc2Oc2ccccc21)C(C)C,inactive
